92 compounds from PubChem BioAssay AID1445 (SRMLSC, 2008) can be followed below.

The whole screen tested about 220,000 compounds, of which about 910 (0.41%) were called active. The sample holds actives, similar compounds and a random draw of the others, so the mix is not that of the screen. Entries with a potency or affinity are not part of this list. A number with no mark means an inactive call.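 Rule for the calls: active = primary inhibition above the hit cutoff, then over 50% inhibition at one or more dose response concentrations (cut at about 23% in these data, passing the limit was not always enough); inconclusive = conflicting primary data, or primary hits not chosen for dose response; inactive = low primary inhibition, or under 50% at every dose.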

For this test, the target named is Aminopeptidase N (Plasmodium falciparum (isolate 3D7)) (UniProt O96935). Description: P. falciparum M1AAP inhibitors, biochemical, fluorogenic H-Leu-NHMec substrate, 1536-well (AID 1445).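 Note: plate controls were DMSO full reaction for no effect and no enzyme background for full effect.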 The conditions noted are these: recombinant M1AAP, H-Leu-NHMec fluorogenic kinetic assay; at 30 µM, active compounds read high unless noted.
Sequence of Aminopeptidase N (Plasmodium falciparum (isolate 3D7)) (O96935 whole entry, looked up): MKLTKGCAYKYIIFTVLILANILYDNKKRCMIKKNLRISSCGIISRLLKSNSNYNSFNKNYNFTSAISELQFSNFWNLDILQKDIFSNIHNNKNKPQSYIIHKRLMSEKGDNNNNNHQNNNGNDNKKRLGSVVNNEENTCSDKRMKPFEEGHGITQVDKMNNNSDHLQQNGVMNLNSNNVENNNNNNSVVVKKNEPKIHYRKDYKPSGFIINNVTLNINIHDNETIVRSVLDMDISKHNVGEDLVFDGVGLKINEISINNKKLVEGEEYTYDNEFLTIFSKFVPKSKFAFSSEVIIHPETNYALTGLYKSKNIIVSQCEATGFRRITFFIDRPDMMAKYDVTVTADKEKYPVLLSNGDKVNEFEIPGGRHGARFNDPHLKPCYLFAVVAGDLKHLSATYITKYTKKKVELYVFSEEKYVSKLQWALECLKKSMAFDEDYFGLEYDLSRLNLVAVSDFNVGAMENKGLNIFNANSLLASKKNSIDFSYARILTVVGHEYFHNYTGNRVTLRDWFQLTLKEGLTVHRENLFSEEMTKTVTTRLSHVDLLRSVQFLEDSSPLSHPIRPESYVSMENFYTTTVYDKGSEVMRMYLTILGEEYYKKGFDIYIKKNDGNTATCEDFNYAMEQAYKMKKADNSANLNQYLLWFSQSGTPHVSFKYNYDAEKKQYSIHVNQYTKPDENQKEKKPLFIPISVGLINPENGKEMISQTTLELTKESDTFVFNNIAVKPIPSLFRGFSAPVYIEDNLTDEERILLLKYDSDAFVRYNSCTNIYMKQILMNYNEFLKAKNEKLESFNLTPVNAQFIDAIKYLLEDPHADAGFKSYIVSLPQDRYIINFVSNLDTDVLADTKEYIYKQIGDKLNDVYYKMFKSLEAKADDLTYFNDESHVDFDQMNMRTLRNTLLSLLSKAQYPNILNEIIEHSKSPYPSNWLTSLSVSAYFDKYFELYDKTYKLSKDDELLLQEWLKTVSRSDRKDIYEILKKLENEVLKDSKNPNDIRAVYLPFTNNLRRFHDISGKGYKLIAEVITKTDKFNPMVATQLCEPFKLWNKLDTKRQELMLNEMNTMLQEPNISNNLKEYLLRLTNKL
With `NS(=O)(=O)c1ccc(N2N=C(c3ccccc3)CC2c2ccccc2)cc1` (configuration not stated), the inhibition (commonly the relative decrease from the control value, in per cent) was 19.1%.
The same measure for `CCOC(=O)N1CCN(C(=O)CCl)CC1`: 2.94%; for `CCOc1ccccc1NC(=O)CCNC(=O)c1ccc(Cl)cc1`: -0.92%; for `CS(=O)(=O)N1CCC(C(=O)Nc2ccc(F)cc2F)CC1`: -3.46%.
For the compound `COc1ccc(-c2[nH]c(-c3cccc(OC)c3)nc2SCC(=O)NCc2ccco2)cc1`, the inhibition was 25.2% (active).
For `COc1ccc(NS(=O)(=O)c2cccs2)c(OC)c1`, the inhibition was 5.44%.
Under `Fc1ccc2c(c1)C1C=CCC1C(c1cc3c(cc1Br)OCO3)N2` (configuration not stated) stands 5.12%; under `COc1cc(/C=C2/SC(=S)N(c3c(C)n(C)n(-c4ccccc4)c3=O)C2=O)ccc1O`, 11.3%; under `Cc1ccc(CSc2nc3sc(C)c(C)c3c(=O)n2Cc2ccco2)cc1`, 9.77%.
Under `CCN1C(=O)S/C(=C/c2c(OCc3ccc(C(=O)O)cc3)ccc3ccccc23)C1=O` stands 9.62%.
For the compound `Cn1c(SCC(=O)c2ccc(F)cc2)nnc1-c1cnccn1`, the inhibition was -2.54%.
For the compound `CCOc1ccc(CCNC(=O)C2CCCN(c3nn4c(=O)cc(C)nc4s3)C2)cc1` (configuration not stated), the inhibition was 1.13%.
Under `COCCNC(=O)COc1ncnc2ccc(Br)cc12` stands 0.71%.
Turning to `CC12CNCC(C)(CN(C3(O)C(=O)Nc4ccc(Br)cc43)C1)C2=O` (configuration not stated), the inhibition was -7.16%.
For `CCn1c(CSc2nc3ccccc3s2)nnc1SCC(=O)c1ccc(Cl)cc1`, the inhibition is 11.1%.
For `Cc1cc(C)c(S(=O)(=O)Nn2cnnc2)c(C)c1`, the inhibition is -1%.
`CC1(C)N=C(N)N=C(N)N1c1ccc(OCCCOc2ccccc2)c(Cl)c1`: the inhibition is -0.74%.
For `COc1ccc(OCCSc2nnc(CC(=O)Nc3cccc(Cl)c3Cl)n2C)cc1`, the inhibition is 23.6% (active).
Consider `CC1=C(C(=O)Nc2ccccn2)C(c2ccc(N(C)C)cc2)n2ncnc2N1` (configuration not stated), for which the inhibition was -4.41%.
Take `O=C(NN1C(=O)/C(=C/c2cccs2)SC1=S)c1ccncc1`: the inhibition is 20.6%.
The same measure for `COc1ccccc1N1CCN(C(=O)c2ccc3nc[nH]c3c2)CC1`: 4.75%; for `Nc1nonc1-c1nc2ccccc2n1CC(=O)Nc1ccccc1`: 2.57%; for `COc1ccc(C(=O)NNC(=O)CCC(=O)Nc2cc(C)on2)cc1`: 6.61%.
The same measure for `CCN1CCN(Cc2oc(CO)cc(=O)c2O)CC1`: 0.53%; for `CN(C)c1ccc(/C=C2\C(=N)N3C(=NC2=O)Sc2cc(S(C)(=O)=O)ccc23)cc1`: 12.4%.
The same measure for `COc1ccc(OC)c2sc(NC(=O)c3ccc(S(=O)(=O)N4CCOCC4)cc3)nc12`: -1.73%; for `COc1ccc(S(=O)(=O)N2CCN(C)CC2)cc1Br`: -2.63%; for `O=c1c2cc(Cl)ccc2nc(-c2ccccc2)n1O`: 3.06%.
Consider `Cn1c(=O)c2c(nc(SCCN3CCOCC3)n2Cc2ccccc2)n(C)c1=O`, for which the inhibition was 7.6%.
The same measure for `COc1cccc(/C=N\NC(=O)c2sc(N)nc2C)c1OC`: 24.5% (active); for `O=C(NNS(=O)(=O)c1ccccc1F)c1sccc1-n1cccc1`: 1.58%; for `CCn1c(C(=O)N2CCC(C(=O)NCc3ccc4c(c3)OCO4)CC2)cc2sccc21`: 31.3% (active).
The same measure for `CCc1cc2c(CN3CCN(CC)CC3)cc(=O)oc2cc1O`: -1.87%; for `COc1cccc(NC(=O)Cc2nnc(SCCOc3ccccc3)n2C)c1`: 8.03%.
As to `COc1ccc(-c2ccc(N(C)C)cc2)cc1[C@H]1[C@H]2C=CC[C@@H](C)[C@@H]2C(=O)N1Cc1ccccc1`, the inhibition is 0.52%.
The same measure for `Cc1oc2cc(O)cc(O)c2c(=O)c1-c1ccc2c(c1)OCCCO2`: -10.6%; for `CN1C(=O)/C(=C/c2ccccc2OCc2ccc(C(=O)O)cc2)NC1=S`: 22.6%.
`c1ccc2sc(NC3=NCN(CCN4CCOCC4)CN3)nc2c1`: the inhibition was -2.82%.
Under `Oc1ccc(C2C(c3ccccc3)=NN=C(c3ccc(Cl)cc3)N2O)c(O)c1` (configuration not stated) stands 12.1%.
In the case of `CC(=O)C(C)Oc1ccc2c3c(c(=O)oc2c1)CCCC3` (configuration not stated), the inhibition was 1.79%.
Regarding `CC(C)CN(CCOc1cccc(N2C(=O)C3=C(CCCC3)C2=O)c1)CC(C)C`, the inhibition is 3.32%.
Under `Cc1ccc(Cn2c(O)c(N=O)c3ccccc32)cc1` stands 4.37%; under `CCCc1cc(=O)oc2c(C)c3occ(C)c3cc12`, -0.02%; under `Cc1onc(-c2c(F)cccc2Cl)c1C(=O)Nc1ccc(S(=O)(=O)Nc2ncccn2)cc1`, 13.8%.
With `CCN(CC(N)=O)S(=O)(=O)c1ccc(F)cc1`, the inhibition is 2.95%.
`CCOC(=O)c1c(NC(=O)c2ccc(-n3cnnn3)cc2)sc2c1CCCC2`: the inhibition was 3.69%.
For the compound `Cc1oc(C(=O)O)cc1COc1ccc2c3c(c(=O)oc2c1)CCC3`, the inhibition is 5.26%.
The same measure for `COc1ccc(NC(=O)c2ccccc2C)c(OC)c1`: 5.69%; for `COc1cccc(CNc2cnc3ccccc3c2)c1O`: 2.44%.
Under `O=C(CSc1ncnc2scc(-c3ccccc3)c12)Nc1ccc(C(=O)O)cc1` stands 7.21%; under `COc1ccc(C(=O)ON=C2CCN(c3ccc([N+](=O)[O-])cc3)CC2)cc1`, 4.56%.
The same measure for `Cc1ccc(/C=[N+](/C)[O-])cc1`: 5.58%; for `CC(C)(C)c1ccc(C(=O)NNC(=O)c2ccc(Cl)cc2)cc1`: 0.45%; for `CCOC(=O)CSc1nc(C)c2cccc(C)c2n1`: 0.76%.
In the case of `Cc1cccc(N(Cc2cc3ccccc3[nH]c2=O)C(=O)c2cccs2)c1`, the inhibition was 0.39%.
Under `CCC1CCCCN1C(=S)NC(=O)c1ccc([N+](=O)[O-])cc1` (configuration not stated) stands 5.65%; under `CC(=O)Nc1ccc(NC(=O)CSc2nc3nc(-c4cccs4)cc(C(F)(F)F)c3c(=O)[nH]2)cc1`, 13.8%.
Under `CCCn1c(SC2C(=O)CC(C)(C)CC2=O)nc2c1c(=O)n(C)c(=O)n2C` stands -3.71%.
The same measure for `CN(NS(=O)(=O)c1ccc(Cl)cc1)c1ncc(C(F)(F)F)cc1Cl`: 3.99%.
As to `Cc1ccc(/C=C2\SC(=S)N(C(Cc3ccccc3)C(=O)O)C2=O)cc1` (configuration not stated), the inhibition is 14.4%.
`Cc1cccc(OCC(=O)Nc2cccc(-c3nnc(-c4ccccc4)o3)c2)c1C`: the inhibition was 24% (active).
In the case of `COc1ccc(CCNC(=O)[C@@H](NC(N)=O)C(C)C)cc1`, the inhibition is 1.11%.
In the case of `CC(C(=O)Nc1ccc(S(=O)(=O)N2CCCC2)cc1)N1CCN(C(=O)c2ccco2)CC1` (configuration not stated), the inhibition is 35.6% (active).
In the case of `COc1ccccc1NS(=O)(=O)c1cccc(N2CC(O)=C(c3ccccc3)C2=N)c1`, the inhibition is 9.55%.
As to `COc1cc(C(=S)N2CCOCC2)cc(OC)c1OC(=O)Cc1ccc(F)cc1`, the inhibition was 7.01%.
Under `CCOC(=O)CSc1ccc(S(=O)(=O)N2CCCC2)cc1[N+](=O)[O-]` stands -0.65%.
Under `CCOc1ccc(C(=O)N/N=C/c2ccc(-c3ccc(S(=O)(=O)Nc4ncccn4)cc3)o2)cc1` stands 55.9% (active); under `O=[N+]([O-])c1cccc(NC2=NCCC2)c1`, 3.59%.
For `O=c1sc(/C=N/Nc2ccccc2)c(Cl)n1Cc1ccccc1`, the inhibition was -3.08%.
As to `Cc1onc(-c2c(Cl)cccc2Cl)c1COC(=O)c1ccc(Cl)cc1`, the inhibition was 0.11%.
In the case of `O=C(NN1C(=O)c2ccccc2NC1c1ccoc1)c1ccc([N+](=O)[O-])cc1` (configuration not stated), the inhibition was 4.32%.
The same measure for `CCc1n[nH]c(=S)n1/N=C/c1ccccc1OCc1ccc(Cl)cc1`: 3.79%; for `Cc1ccc(S(=O)(=O)/N=C2/C=C(Sc3ncn[nH]3)C(=O)c3ccccc32)cc1`: 14.9%; for `COc1cc(/C=N/NC(=O)c2cccnc2)ccc1OCC(=O)Nc1c(C)cc(C)cc1C`: 5.36%.
Turning to `Cc1noc(NS(=O)(=O)c2ccc(NC(=O)c3ccc(OC(C)C)cc3)cc2)c1C`, the inhibition was 4.64%.
`Cc1cccc(NC(=O)CN2C(=O)S/C(=C\c3ccc(-c4cccc(C(=O)O)c4C)o3)C2=O)c1`: the inhibition was 2.36%.
Under `O=C(Cc1cccs1)Nc1nnc(-c2ccccc2)s1` stands 8.23%; under `COCCNc1nnc(SCC(=O)Nc2cc(-c3ccccc3)nn2-c2ccccc2)s1`, 8.39%.
The same measure for `CCOC(=O)C1CCCN(CC(=O)/C=C2/N(C)c3ccccc3C2(C)C)C1` (configuration not stated): 9.72%; for `O=C(NN1C(=O)/C(=C/c2cccs2)SC1=S)c1ccccc1`: 7.49%; for `O=C(N1CCOCC1)C1(c2ccc(Cl)cc2)CCCC1`: -5.21%.
Take `Cc1nc(NC2=NCN(CCCN3CCOCC3)CN2)nc2c(C)cccc12`: the inhibition is 29.4% (active).
Take `COc1cccc(C2c3c(-c4ccccc4)n[nH]c3C(=O)N2c2ccc(C(=O)O)cc2)c1` (configuration not stated): the inhibition is 8%.
Consider `CCCCC1(C)OC(=O)C(=Cc2ccc(-c3ccc(Cl)c(C(=O)O)c3)o2)C(=O)O1` (configuration not stated), for which the inhibition was 9.08%.
Take `Cc1cccc(NC(=O)N2CCC(c3nc4ccccc4o3)CC2)c1`: the inhibition was 10%.
Under `O=C(O)c1cccc(N2C(=O)c3ccc4c5c(ccc(c35)C2=O)C(=O)N(c2cccc(C(=O)O)c2)C4=O)c1` stands 11.6%.
The same measure for `CC(=O)N=c1sc2cc(C)ccc2n1C`: 3.39%; for `COc1ccc(NC(=O)c2ccc(-c3ccccc3Cl)o2)cc1`: 2.03%.
The same measure for `CCN(CC)Cc1c(O)c(Cl)cc2c(C)c(C)c(=O)oc12`: 23.6% (active); for `Cc1ccc(C(=O)N2CCCC(c3ccc(Cl)cc3)=N2)cc1`: -2.39%.
Consider `O=C(NNc1c(Cl)cc(Cl)cc1Cl)c1cccc([N+](=O)[O-])c1`, for which the inhibition was 0.41%.
With `N#Cc1c(N2C(=O)Nc3ccccc3N2O)sc2c1CCCCCC2`, the inhibition was 11.8%.
